Results on 40 molecules are retold here after PubChem BioAssay (NCATS).

Structures are written as SMILES. Inconclusive results are not listed. Active and inactive are the calls of the source. Calls follow the shape of the dose curve; as a rule, active = well fitted cell-killing curve with a large enough effect; inconclusive = small, poorly fitted or top-dose-only effect; inactive = no such curve, though single readings can be large or run the other way.
Potency is read from the fitted curve at half-maximal effect.

This experiment is described as follows: qHTS of pediatric cancer cell lines to identify multiple opportunities for drug repurposing: Primary screen for OHS-50 cells (AID 1347103). Also: nearly all actives have a fitted effect of over 40% in size. To be noted: OHS-50 osteosarcoma viability, CellTiter-Glo luminescence, 48 h; series mostly up to 57.3 µM; activity change, negative = cytotoxic: at the top concentration. From the text:
Drug repurposing or repositioning has been offered as a strategy for drug development in oncology programs. This approach has special potential for childhood cancers and other rare or orphan diseases, where the expected return on new drug development has been a disincentive to pharmaceuticals.
In this project we exploit the poly-pharmacology of drugs to discover new indications via phenotypic screening of a panel of 19 well-characterized cell lines derived from solid tumors seen in children and adolescents. The goal is to identify approved drugs with previously unrecognized anticancer properties that has the potential to reveal new mechanisms and biological processes involved in carcinogenesis or drug resistance. We employed a titration-based paradigm (quantitative high-throughput screening or qHTS), where all compounds were tested at multiple concentrations for their effect on cell viability. Concentration-response curves (CRCs) were derived directly from the primary screen, and both potency and efficacy values were used to identify compounds with robust bioactivity profiles. We screened the NIH Chemical Genomics Center (NCGC) Pharmaceutical Collection (NPC) and Mechanism Interrogation Plate (MIPE) small molecule collections of approved and investigational compounds against these cell lines; and measured metabolically active cells after 48 hours of compound treatment as a proxy for cell viability.
Assay Submitter: Nathalia J. Martinez, National Center for Advancing Translational Sciences, National Institutes of Health, Rockville, MD, USA; email: natalia.martinez@nih.gov
[1] Shen, M et al. Quantitative high-throughput phenotypic screening of pediatric cancer cell lines identifies multiple opportunities for drug repurposing. Oncotarget 2017 Dec 19;9(4):4758-4772. PMID 29435139.
The cells were obtained from University of North Carolina (UNC), Pediatric Preclinical Testing Program (PPT), and Coriell Institute (CI).
qHTS cell viability assay:
Cells were assayed in growth media at a density of 500-1,000 cells/well. Five microliters of cells were dispensed into 1,536-well, white, solid-bottom, TC-treated plates (Greiner Bio One) using a multidrop dispenser and incubated at 37 degrees C, 5% CO2, under a humidified atmosphere for 5 hours. Twenty-three nanoliters of compounds and controls (neutral control DMSO or positive control bortezomib at final concentration of 2.3 µM) were subsequently transferred by Kalypsys pintool. For primary screens, the MIPE collection was tested at 11-point dilutions (final concentrations range from 0.78 nM to 46 µM) and the NPC collection at 8-point dilutions (final concentrations range from 0.59 nM to 46 µM). Compounds tested in follow-up screens were assayed at 11-point dilutions. Cells were incubated for 48 hours, followed by addition of 3 µL of CellTiter-Glo (Promega). After a 15 min incubation at room temperature, samples were analyzed for luminescence intensity using a ViewLux High-throughput CCD imager equipped with clear filters.
With `CC(=O)SC[C@@H](C)C(=O)N1CCC[C@H]1C(=O)N[C@@H](Cc1ccccc1)C(=O)O`, the “activity change, negative = cytotoxic” value is 28.8% (inactive).

On to `COc1cccc2c(NCc3ccccc3)nc(-n3c(N)nc4ccccc43)nc12`, for which the Potency was 9.68 µM (active).

With `Cc1ccc(C(=O)Nc2cccc(C(F)(F)F)c2)cc1-c1ccc2nc(NCCN3CCOCC3)ncc2c1`, the Potency was 3.85 µM (active).

As to `CN(C)CC=CC(=O)Nc1cc2c(Nc3ccc(F)c(Cl)c3)ncnc2cc1O[C@H]1CCOC1`, the Potency was 3.06 µM (active).

In the case of `CC1=C(CO)C(=O)O[C@@H]([C@@H](C)[C@H]2CC[C@H]3[C@@H]4C[C@H]5O[C@]56[C@@H](O)C=CC(=O)[C@]6(C)[C@@H]4CC[C@]23C)C1`, the Potency is 4.85 µM (active).

Turning to `Nc1nc(NCCNc2ncc(-n3ccnc3)c(-c3ccc(Cl)cc3Cl)n2)ccc1[N+](=O)[O-]`, the Potency was 19.3 µM (active).

Consider `COc1c(N2C[C@@H]3CCCN[C@H]3C2)c(F)cc2c(=O)c(C(=O)O)cn(C3CC3)c12`, for which the “activity change, negative = cytotoxic” value is 113% (inactive).

As to `COC(=O)Nc1nc2ccc(C(=O)c3ccc(F)cc3)cc2[nH]1`, the Potency was 0.968 µM (active).

`COc1cc(Nc2ncc(F)c(Nc3ccc4c(n3)N(COP(=O)(O)O)C(=O)C(C)(C)O4)n2)cc(OC)c1OC`: the Potency is 1.22 µM (active).

For `C[C@@H]1CN(CC(=O)Nc2ccc3c(c2)Cc2cccc(-c4cc(=O)cc(N5CCOCC5)o4)c2S3)C[C@H](C)O1`, the Potency is 21.7 µM (active).

For `C1=CCOCc2cc(ccc2OCCN2CCCC2)Nc2nccc(n2)-c2cccc(c2)OCC1`, the Potency was 2.17 µM (active).

As for `Nc1cc(C(F)(F)F)c(-c2cc(N3CCOCC3)nc(N3CCOCC3)n2)cn1`, the Potency was 0.153 µM (active).

For `COc1ccc(C=Cc2cc(OC)c(OC)c(OC)c2)cc1O`, the Potency is 0.001 µM (active).

Take `CC(C)c1noc(N2CCC(COc3ccc(-c4ccc(S(C)(=O)=O)cc4)nc3)CC2)n1`: the Potency is 4.32 µM (active).

Turning to `CCN1CCN(CC(=O)Nc2ccc(-c3cccc4c(=O)cc(N5CCOCC5)oc34)c3sc4ccccc4c23)CC1`, the Potency is 0.172 µM (active).

Turning to `CCc1c2c(nc3ccc(O)cc13)-c1cc3c(c(=O)n1C2)COC(=O)[C@]3(O)CC`, the Potency is 0.0086 µM (active).

With `CC1COC2(CCN(c3nc(=O)c4cc(C(F)(F)F)cc([N+](=O)[O-])c4s3)CC2)O1` (stereo not given), the “activity change, negative = cytotoxic” value was 24.1% (inactive).

Take `Cc1cc(C(=O)N2CCN(c3cccc(Cl)c3)CC2)n(-c2ccccc2)n1`: the Potency is 1.37 µM (active).

Regarding `CC(C)(C)NC(=O)[C@H]1CN(Cc2cccnc2)CCN1C[C@@H](O)C[C@@H](Cc1ccccc1)C(=O)N[C@H]1c2ccccc2C[C@H]1O`, the Potency is 19.3 µM (active).

`C1Cc2[nH]nc(-c3nn[nH]n3)c2C1`: the “activity change, negative = cytotoxic” value was 20% (inactive).

For the molecule `Cn1cc(-c2ccncc2)c(-c2ccc(OCc3ccc4ccccc4n3)cc2)n1`, the Potency was 3.06 µM (active).

As to `CC(O)C1C(=O)N2C(C(=O)O)=C(SC3CNC(C(=O)N(C)C)C3)C(C)C12` (stereo not given), the “activity change, negative = cytotoxic” value was 11.3% (inactive).

As for `CN1CCN(c2cc(C(=O)Nc3ccc4c(c3)-c3c(c(C(N)=O)nn3-c3ccc(F)cc3)CC4)c(Cl)cn2)CC1`, the Potency was 24.3 µM (active).

For `CN1c2cc(O)c(N=NC(N)=O)cc2CC1S(=O)(=O)O` (stereo not given), the “activity change, negative = cytotoxic” value was 25.9% (inactive).

In the case of `CCOC(=O)C1=C(C)NC2=C(C(=O)CC(C)(C)C2)C1c1ccc(-c2ccccc2)cc1` (stereo not given), the Potency is 19.3 µM (active).

With `CC(C)c1cc(C(=O)N2Cc3ccc(CN4CCN(C)CC4)cc3C2)c(O)cc1O`, the Potency was 0.769 µM (active).

In the case of `CCn1cc(-c2ccnc3[nH]c(-c4cccc(CN(C)C)c4)cc23)c(-c2ccc(NC(=O)N(C)C)cc2)n1`, the Potency was 3.85 µM (active).

Take `O=c1[nH]c(=O)n(C2CCCO2)cc1F` (stereo not given): the “activity change, negative = cytotoxic” value was 6.85% [at 116 µM] (inactive).

Consider `Nc1ncnc2c1c(-c1cnc3[nH]ccc3c1)nn2C1CCCC1`, for which the Potency was 0.0685 µM (active).

As for `Nc1ccc(S(=O)(=O)Nc2ncccn2)cc1`, the “activity change, negative = cytotoxic” value is 25.8% (inactive).

With `COc1cc(=C2C=c3ccccc3=N2)[nH]c1=Cc1[nH]c(C)cc1C`, the Potency is 7.69 µM (active).

For `CNC(=O)c1ccc(-c2cnc3ncc(Cc4ccc5ncccc5c4)n3n2)cc1F`, the “activity change, negative = cytotoxic” value was 14.3% (inactive).

For the molecule `O=C(NCCS(=O)(=O)c1ccc(C(F)(F)F)cn1)c1ccc(Cl)cc1`, the “activity change, negative = cytotoxic” value was 6.09% (inactive).

In the case of `COc1cc2nccc(Oc3ccc(NC(=O)C4(C(=O)Nc5ccc(F)cc5)CC4)cc3)c2cc1OC`, the Potency was 27.3 µM (active).

Turning to `CC(C)c1nn(-c2c(Cl)cccc2Cl)c2nc(Cc3ccc(OCCO)cc3)[nH]c(=O)c12`, the Potency was 0.0544 µM (active).

In the case of `COC(=O)C1=C(C)NC(C)=C(C(=O)OCCN2CCN(C(c3ccccc3)c3ccccc3)CC2)C1c1cccc([N+](=O)[O-])c1` (stereo not given), the Potency was 15.5 µM (active).

With `CCN(CC)CCNC(=O)c1ccc2nc(-c3ccccc3)c(-c3ccc(CN4CCC(n5c(=O)[nH]c6ccccc65)CC4)cc3)nc2c1`, the Potency was 3.43 µM (active).

Turning to `Nc1ccccc1NC(=O)c1ccc(CNC(=O)OCc2cccnc2)cc1`, the Potency is 0.863 µM (active).

Consider `Cc1cc(Nc2cc(CN3CCOCC3)c3nc(C)c(Cc4ccc(Cl)cc4F)n3n2)n[nH]1`, for which the Potency is 27.3 µM (active).

For `CC(C)[C@H](C(=O)Nc1ccc(C(=O)NO)cc1)c1ccccc1`, the Potency was 1.22 µM (active).
